Consider five compounds from PubChem BioAssay.

Molecules are shown by their SMILES. The source made the active and inactive calls.

Test [1] in a line: small molecules captured by biotinylated probe aFSTL3 – biochemical, small-molecule microarray, fluorescence 635/667, stem cell growth factor project, primary screen (AID 1064).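 Also: measures binding of the biotinylated anti-FSTL3 antibody to printed compounds.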 The conditions noted are these: higher = more signal.
The nature of test [2]: binders from COS7 lysate, DM2A8 probe, primary screen, torsin A project, cell lysate, small-molecule microarray, fluorescence 635/667 (AID 1065). The conditions noted are these: higher = more signal, COS7 lysate expressing mutant human TOR1A.
The nature of test [3]: small molecules captured by biotinylated probe aFGF2 – biochemical, small-molecule microarray, fluorescence 635/667, stem cell growth factor project, primary screen (AID 1067).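 Also: measures binding of biotinylated aFGF2 protein to printed compounds on slides; z-score merges feature fluorescence and signal-to-noise across triplicate slides.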 The conditions noted are these: higher = more signal.
A short description of test [4]: small molecules captured by biotinylated probe aFGF10 – biochemical, small-molecule microarray, fluorescence 635/667, stem cell growth factor project, primary screen (AID 1071).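 Also: score merges 667 nm spot intensity and signal to noise from triplicate slides.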 As to conditions: higher = more signal.
Test [5] deals with Neurogenic locus notch homolog protein 2 (Homo sapiens) (UniProt Q04721). The test is described as follows: small molecules binding Notch2 protein – biochemical, small-molecule microarray, 635 nm fluorescence, stem cell growth factors, primary screen (AID 1073). The conditions noted are these: higher = more signal.
Test [6] has as its target Pro-neuregulin-1, membrane-bound isoform (Homo sapiens) (UniProt Q02297). The test is described as follows: small molecules binding neuregulin-1 protein – biochemical, small-molecule microarray, fluorescence 635/667, psychiatric disease protein project, primary screen (AID 1075).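 Also: score combines 667 nm spot fluorescence with signal to noise.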 The conditions noted are these: NRG1 binding, 635 nm fluorescence, higher = more signal.
Test [7] deals with Neuregulin-1 EGF-like domain. As to the kind of experiment: small molecules binding NRG1 EGF domain – biochemical, small-molecule microarray, 635 nm fluorescence, primary screen (AID 1081).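 Also: binding of the protein to compounds printed on small-molecule microarray slides.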 The conditions noted are these: higher = more signal.
The nature of test [8]: FRG1 expression reporter modulators in myotubes – cell-based, C2C12 myotubes, firefly/Renilla luciferase, luminescence, FRG1 inhibition for FSHD, primary screen (AID 1084). As to conditions: FRG1 promoter luciferase, higher = more signal, called active from +8 up or from −8 down.
Test [9] in a line: small molecules captured by biotinylated probe aFST – biochemical, small-molecule microarray, fluorescence 635/667, stem cell growth factor project, primary screen (AID 1086).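 Also: score merges 667 nm fluorescence with signal-to-noise of each printed compound spot.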 The conditions noted are these: higher = more signal.
Test [10] is described as follows: binders of probe aHhip on microarray, primary screen, stem cell growth factor project, biochemical, small-molecule microarray, fluorescence 635/667 (AID 1087).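 Also: score merges spot fluorescence at 667nm with spot signal to noise ratio.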 The conditions noted are these: higher = more signal.
The subject of test [11] is PRMT1 (protein arginine N-methyltransferase 1). The test is described as follows: small molecules binding arginine methyltransferase PRMT1 – biochemical, small-molecule microarray, 635 nm fluorescence, primary screen (AID 1088).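 Also: binding of Prmt1 protein to compounds spotted on small-molecule microarray slides.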 As to conditions: higher = more signal.
Test [12] in a line: growth effects on S. cerevisiae YJM789 – YJM789 clinical isolate, OD600, 24 h, basal, primary screen (AID 1089).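 Also: growth of clinical yeast isolate S. cerevisiae YJM 789 seeded 1000 cells per well; test concentration not given here.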 As to conditions: higher = more signal, called active from +8 up or from −8 down.
The nature of test [13]: S. pombe growth modifiers, basal conditions – strain 972, OD600, 24 h, no modulator, primary screen (AID 1090).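 Also: basal condition with compound alone and no growth modifier present; test concentration not given here.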 The conditions noted are these: S. pombe 972 growth, higher = more signal, called active from +8 up or from −8 down.
Test [14] in a line: budding yeast growth modifiers under rapamycin – strain BY4716, OD600, 96 h, primary screen (AID 1091). Also: test concentration not given here. As to conditions: S. cerevisiae BY4716 + rapamycin, higher = more signal, called active from +8 up or from −8 down.
For test [15], the target named is Torsin-1A-interacting protein 2 (Homo sapiens) (UniProt Q8NFQ8). The test is described as follows: small molecules binding lysate-expressed LULL1 – cell lysate, human LULL1 lysate, 635/667 nm fluorescence, primary screen (AID 1092).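 Also: probe is lysate of COS7 cells overexpressing human LULL1; score merges per-feature 667 nm fluorescence with signal-to-noise.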 As to conditions: small-molecule microarray, hLULL1 lysate binding, 635 nm fluorescence; higher = more signal.
Test [16] is described as follows: optical density change of DRC41 E. coli – strain DRC41, OD650, 24 h, E. coli filamentation project, primary screen (AID 1093).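 Also: MC1000 strain lacking acrAB efflux and sulA so SOS filamentation is blocked; test concentration not given here.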 As to conditions: E. coli DRC41 growth, higher = more signal, called active from +8 up or from −8 down.
Test [17] can be described thus: probe aLefty2 binding to arrayed compounds – biochemical, biotinylated probe, 635/667 nm fluorescence, primary screen (AID 1094).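 Also: score merges spot fluorescence near 667 nm with spot signal-to-noise ratio.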 The conditions noted are these: small-molecule microarray, higher = more signal.
Test [18] relates to Noggin (protein binding on small-molecule microarray). The test is described as follows: small molecules binding Noggin protein – biochemical, 635/667 nm fluorescence, primary screen (AID 1095).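 Also: score merges 667 nm feature fluorescence with signal to noise over triplicate slides.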 As to conditions: 635 nm fluorescence, higher = more signal.
The target of test [19] is Neurogenic locus notch homolog protein 3 (Homo sapiens) (UniProt Q9UM47). As to the kind of experiment: small molecules binding NOTCH3 protein – biochemical, 635/667 nm fluorescence, primary screen (AID 1096). As to conditions: small-molecule microarray, 635 nm fluorescence, higher = more signal.
Test [20] can be described thus: probe aEGFR binding to arrayed compounds – biochemical, biotinylated probe, 635/667 nm fluorescence, primary screen (AID 1097).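 Also: probe is a biotinylated anti-EGFR antibody binding compounds printed on slides; score combines fluorescence near 667 nm and signal to noise of each spot.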 As to conditions: small-molecule microarray, higher = more signal.

Chain of Neurogenic locus notch homolog protein 3 (Homo sapiens) (Q9UM47 whole entry, looked up): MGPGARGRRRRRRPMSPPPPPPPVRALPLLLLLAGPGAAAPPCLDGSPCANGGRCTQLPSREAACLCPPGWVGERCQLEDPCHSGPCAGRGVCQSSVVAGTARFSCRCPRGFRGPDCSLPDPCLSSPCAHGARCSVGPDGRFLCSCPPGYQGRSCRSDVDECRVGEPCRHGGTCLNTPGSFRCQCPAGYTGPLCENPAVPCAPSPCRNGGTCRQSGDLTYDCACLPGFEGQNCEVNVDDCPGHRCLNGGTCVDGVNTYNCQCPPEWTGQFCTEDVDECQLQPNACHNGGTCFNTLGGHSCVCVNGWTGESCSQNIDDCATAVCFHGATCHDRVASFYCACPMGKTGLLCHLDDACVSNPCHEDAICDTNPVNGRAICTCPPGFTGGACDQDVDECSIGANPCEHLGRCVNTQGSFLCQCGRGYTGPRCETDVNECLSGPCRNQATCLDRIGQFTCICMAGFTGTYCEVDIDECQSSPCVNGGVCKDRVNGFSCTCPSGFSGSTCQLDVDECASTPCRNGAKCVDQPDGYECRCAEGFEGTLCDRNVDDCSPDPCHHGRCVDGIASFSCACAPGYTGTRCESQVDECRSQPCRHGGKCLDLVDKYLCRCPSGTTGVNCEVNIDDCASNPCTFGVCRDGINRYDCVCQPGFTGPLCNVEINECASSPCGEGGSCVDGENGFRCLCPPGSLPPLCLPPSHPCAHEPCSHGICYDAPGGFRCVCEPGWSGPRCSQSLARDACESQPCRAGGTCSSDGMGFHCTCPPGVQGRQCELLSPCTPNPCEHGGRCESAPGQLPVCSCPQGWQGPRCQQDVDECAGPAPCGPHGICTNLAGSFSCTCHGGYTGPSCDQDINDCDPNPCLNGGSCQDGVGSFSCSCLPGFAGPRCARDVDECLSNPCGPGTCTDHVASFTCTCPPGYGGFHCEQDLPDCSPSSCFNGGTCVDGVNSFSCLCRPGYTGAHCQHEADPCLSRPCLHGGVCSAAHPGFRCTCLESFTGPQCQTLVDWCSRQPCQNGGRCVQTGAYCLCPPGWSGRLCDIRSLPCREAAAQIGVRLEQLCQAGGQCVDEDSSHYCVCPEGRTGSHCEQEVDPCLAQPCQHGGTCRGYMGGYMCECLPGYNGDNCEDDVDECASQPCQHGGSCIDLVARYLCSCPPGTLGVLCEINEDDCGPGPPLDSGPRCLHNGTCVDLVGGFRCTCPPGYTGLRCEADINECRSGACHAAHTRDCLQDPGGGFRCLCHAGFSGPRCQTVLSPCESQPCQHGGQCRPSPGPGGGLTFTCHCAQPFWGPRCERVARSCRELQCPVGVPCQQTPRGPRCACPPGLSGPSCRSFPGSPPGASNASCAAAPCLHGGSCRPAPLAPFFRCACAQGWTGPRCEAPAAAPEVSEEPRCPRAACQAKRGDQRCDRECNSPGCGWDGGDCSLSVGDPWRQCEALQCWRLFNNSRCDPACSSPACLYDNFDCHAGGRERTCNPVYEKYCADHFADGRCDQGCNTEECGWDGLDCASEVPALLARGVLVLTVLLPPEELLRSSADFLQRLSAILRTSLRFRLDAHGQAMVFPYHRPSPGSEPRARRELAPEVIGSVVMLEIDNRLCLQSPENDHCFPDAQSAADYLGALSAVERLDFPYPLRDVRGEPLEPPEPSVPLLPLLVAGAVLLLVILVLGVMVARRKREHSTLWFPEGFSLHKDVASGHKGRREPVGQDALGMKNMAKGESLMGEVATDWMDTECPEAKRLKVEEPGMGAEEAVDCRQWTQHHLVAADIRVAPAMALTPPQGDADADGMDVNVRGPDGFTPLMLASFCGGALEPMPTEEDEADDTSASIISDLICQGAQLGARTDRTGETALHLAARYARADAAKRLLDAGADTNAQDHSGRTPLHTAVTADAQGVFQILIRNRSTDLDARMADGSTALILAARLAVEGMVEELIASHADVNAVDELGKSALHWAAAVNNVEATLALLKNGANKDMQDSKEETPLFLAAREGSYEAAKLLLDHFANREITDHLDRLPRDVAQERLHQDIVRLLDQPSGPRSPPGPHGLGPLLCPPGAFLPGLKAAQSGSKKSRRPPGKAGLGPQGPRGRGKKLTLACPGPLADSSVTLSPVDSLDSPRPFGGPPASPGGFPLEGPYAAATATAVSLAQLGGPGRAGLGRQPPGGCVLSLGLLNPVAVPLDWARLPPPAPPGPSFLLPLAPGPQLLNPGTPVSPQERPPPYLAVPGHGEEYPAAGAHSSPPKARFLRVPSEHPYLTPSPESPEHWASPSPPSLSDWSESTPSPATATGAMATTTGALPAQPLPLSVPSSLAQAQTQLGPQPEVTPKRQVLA
Chain of Torsin-1A-interacting protein 2 (Homo sapiens) (Q8NFQ8 whole entry, looked up): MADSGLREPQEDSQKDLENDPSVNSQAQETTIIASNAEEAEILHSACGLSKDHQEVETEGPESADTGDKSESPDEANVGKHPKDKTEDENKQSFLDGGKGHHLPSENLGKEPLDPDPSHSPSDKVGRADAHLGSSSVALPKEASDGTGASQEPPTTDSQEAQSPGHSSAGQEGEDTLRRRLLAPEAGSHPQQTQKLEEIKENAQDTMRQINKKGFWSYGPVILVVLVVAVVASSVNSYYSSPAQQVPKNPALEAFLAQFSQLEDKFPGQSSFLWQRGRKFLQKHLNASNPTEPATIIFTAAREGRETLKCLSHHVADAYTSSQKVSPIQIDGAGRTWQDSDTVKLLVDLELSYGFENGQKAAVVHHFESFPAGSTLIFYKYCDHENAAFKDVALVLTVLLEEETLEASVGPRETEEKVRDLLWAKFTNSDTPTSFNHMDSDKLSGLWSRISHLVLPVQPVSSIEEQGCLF
Chain of Pro-neuregulin-1, membrane-bound isoform (Homo sapiens) (Q02297 whole entry, looked up, the tested form may be a part, canonical isoform): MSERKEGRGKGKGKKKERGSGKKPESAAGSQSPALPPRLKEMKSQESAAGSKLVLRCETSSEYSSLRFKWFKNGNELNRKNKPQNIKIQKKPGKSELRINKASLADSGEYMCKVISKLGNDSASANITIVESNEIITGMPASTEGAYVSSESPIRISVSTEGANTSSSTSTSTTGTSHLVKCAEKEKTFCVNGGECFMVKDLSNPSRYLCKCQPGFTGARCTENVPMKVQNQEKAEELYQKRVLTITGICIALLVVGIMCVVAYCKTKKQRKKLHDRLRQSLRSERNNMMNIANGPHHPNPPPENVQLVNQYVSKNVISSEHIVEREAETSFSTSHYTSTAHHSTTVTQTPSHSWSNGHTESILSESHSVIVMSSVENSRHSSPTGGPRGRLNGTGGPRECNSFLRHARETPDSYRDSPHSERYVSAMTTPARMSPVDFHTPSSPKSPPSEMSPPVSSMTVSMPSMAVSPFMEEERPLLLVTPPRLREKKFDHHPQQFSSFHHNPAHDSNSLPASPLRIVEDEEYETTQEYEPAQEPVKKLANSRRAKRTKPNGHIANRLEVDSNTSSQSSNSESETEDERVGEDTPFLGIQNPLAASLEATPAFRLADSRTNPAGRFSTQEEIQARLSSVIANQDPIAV

As to `C=CCNC(=O)[C@@H]1[C@H]2C(=O)O[C@H](c3ccccc3)[C@H](c3ccccc3)N2[C@H](c2ccc(O)cc2)[C@@]12C(=O)Nc1ccccc12`, the composite z-score in test [1] is -0.156; in test [2], 0.654; in test [3], -0.0521; in test [4] it was 0.0546; in test [5], -0.554; in test [6], 1.31. In addition, the composite z-score in [7] is 0.574; in [9] it was -0.0542; in [10], -0.251; in test [11] it was 1.45; in test [15] it was 2.8; in test [17], -0.189. Also, the composite z-score is 0.855 in test [18], 0.31 in test [19] and -0.129 in test [20]. The z-score in [8] is 0.674 (inactive); in test [12], 0.455 (inactive); in test [13], -1.32 (inactive); in test [14] it was 1.89 (inactive); in test [16] it was 2.14 (inactive).
Consider `C=CC[C@@]1(C(=O)NCc2ccccc2)N=C(c2ccc(OCCCO)cc2)O[C@@H]1c1ccccc1`, for which the composite z-score in test [1] is 1.17; in test [2], 0.945; in test [3] it was -0.0778; in [4], -0.523; in [5], -0.347; in test [6] it was 1.61. In addition, the composite z-score was 0.845 in test [7]; 0.3 in test [9]; -0.191 in test [10]; 1.29 in test [11]; 3.19 in [15]; 0.195 in [17]. The composite z-score in test [18] was -0.469; in [19] it was 0.311; in test [20], -0.147. The z-score in [8] was -2.56 (inactive); in test [12], -2.54 (inactive); in [13], -4.81 (inactive); in test [14], 12.3 (active); in [16], 2.92 (inactive).
With `C#CCN1C(C(=O)OCC)OC[C@H]1c1ccccc1` (stereo not given in full), the composite z-score in test [1] was -0.551; in test [2], 2.59; in test [3], -0.128; in [4] it was 0.389; in [5], 0.678; in test [6], 0.0354. In addition, the composite z-score was -0.143 in test [7]; -0.0006 in [9]; -0.492 in test [10]; 0.52 in test [11]; 3.77 in [15]; -0.205 in test [17]. The composite z-score in [18] is 0.671; in [19], 0.804; in test [20], -0.109. The z-score in test [8] was -1.77 (inactive); in [12], -1.51 (inactive); in test [13], -2.08 (inactive); in test [14] it was -1.95 (inactive); in test [16], 1.92 (inactive).
`C=CCNC(=O)[C@@H]1[C@H]2C(=O)O[C@H](c3ccccc3)[C@H](c3ccccc3)N2[C@H](c2ccc(O)cc2)[C@@]12C(=O)N(C(=O)OCCOC)c1ccc(C#Cc3ccc(OC)cc3)cc12`: the composite z-score in [1] is -0.828; in [2], 0.974; in test [3], -0.0761; in test [4] it was 0.856; in [5] it was 1.34; in test [6] it was 1.41. The composite z-score in test [7] is 1.16; in test [9], 0.316; in [10] it was -0.0994; in test [11], 1.55; in test [15], 2.08; in test [17], -0.111. The composite z-score in test [18] is 0.605; in [19], 1.12; in test [20] it was -0.0674. In addition, the z-score in test [8] is -0.374 (inactive); in test [12] it was 0.342 (inactive); in [13] it was 0.1 (inactive); in test [14], 2.6 (inactive); in test [16] it was 2.2 (inactive).
With `C#CCOc1ccc(C[C@H]2C(=O)O[C@H](Cc3ccccc3)[C@H](/C=C/C3CC3)N2CC#C)cc1`, the composite z-score in [1] is 0.372; in [2], 0.259; in test [3], -0.14; in test [4], -0.118; in test [5], -0.487; in test [6], -0.13. The composite z-score in [7] is 0.141; in [9], -0.652; in test [10] it was -0.0074; in [11], -0.746; in test [15], 0.408; in test [17], -0.139. Further, the composite z-score in test [18] is -0.493; in [19], -1.74; in [20] it was -0.206. For the same compound, the z-score in test [8] was -4.41 (inactive); in test [12] it was 1.35 (inactive); in [13], -0.795 (inactive); in test [14], 0.519 (inactive); in test [16], 2.04 (inactive).
